Source: PubChem
Rows were chosen to be rich in hits. Some 21% of all compounds tested hit in one or more screens of this group.
NS1 inh: qHTS Assay for Inhibitors of Influenza NS1 Protein Function | Potency, µM (titrated, usually from 46.1 µM), for inactives: at the highest dose activity, positive = more growth | AID 2326, 2010 | 270,000 tested, 0.4% active; calls by dose curve; further: potency means the concentration at half of the fitted maximal effect; actives are rising curves; nearly all actives have a fitted effect of over 50% in size
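A cell-based growth assay was used: compounds that relieve NS1-induced slow growth of budding yeast raise OD600. Assay medium was yeast nitrogen base with ammonium sulphate and -URA supplement, pH 6.0, with 2% galactose.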
Cycloheximide cs: Cycloheximide Counterscreen for Small Molecule Inhibitors of Shiga Toxin | cell reporter, cycloheximide protein synthesis inhibition counterscreen | max response, % | 300,000 tested, 12% active | AID 2314, 2010; in the data active means max response mostly above about 13%, no sharp cut-off; inactive means mostly below about 14%; further: read at 38.3 µM for the half of the compounds with a filed dose; 0% is about no effect
Pf growth 48h: Primary qHTS for delayed death inhibitors of the malarial parasite plastid, 48 hour incubation; P. falciparum luciferase growth in erythrocytes, 48 h; Potency, µM (titrated, usually from 28.7 µM), inactives show at the highest dose activity change, negative = inhibition, actives largely listed as inhibitors; 310,000 tested, 5.9% active; AID 504832, 2011; further: potency means the concentration at half of the fitted maximal effect; on the % scale 0 is the no-effect control and ±100 the full control effect
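Read-out is firefly luciferase luminescence from an integrated reporter in P. falciparum, so falling signal marks reduced parasite growth. Infected erythrocytes were at 2% hematocrit and 0.1% parasitemia (final) in Albumax-supplemented RPMI 1640.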
FBPA Giardia inh: qHTS Assay for Inhibitors of Fructose-1,6-bisphosphate Aldolase from Giardia Lamblia | A8B2U2 | Potency, µM (doses to about 59.6 µM), without a hit: at the highest dose activity, negative = inhibition, most hits filed as inhibitors | AID 2451, 2010 | purified Giardia FBPA | 290,000 tested, 0.71% active; further: potency means the concentration at half of the fitted maximal effect; on the % scale 0 is the no-effect control and ±100 the full control effect; nearly all actives have a fitted effect of over 55% in size
Target sequence (A8B2U2 whole entry, looked up): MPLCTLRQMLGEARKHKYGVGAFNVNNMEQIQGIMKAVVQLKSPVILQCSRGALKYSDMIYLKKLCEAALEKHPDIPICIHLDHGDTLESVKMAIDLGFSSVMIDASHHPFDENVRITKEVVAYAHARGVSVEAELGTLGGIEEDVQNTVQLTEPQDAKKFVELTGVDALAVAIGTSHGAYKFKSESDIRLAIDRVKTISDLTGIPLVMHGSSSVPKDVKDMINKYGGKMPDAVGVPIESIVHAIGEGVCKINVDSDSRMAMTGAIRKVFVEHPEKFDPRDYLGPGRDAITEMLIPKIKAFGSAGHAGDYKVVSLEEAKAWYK
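Giardia FBPA (40 nM reagent) was preincubated 10 min at RT with compound (up to 57.5 uM final), then substrate plus GAPDH/TPI/NAD/arsenate coupling system with diaphorase/resazurin was added; resorufin fluorescence (525/598 nm) was read after 20 min.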
Shiga toxin inh: A qHTS for Small Molecule Inhibitors of Shiga Toxin; Vero cells, Shiga toxin protein synthesis inhibition reporter; inhibition, % at 38.7 µM; 290,000 tested, 9.2% active; AID 2315, 2010; in the data active means inhibition mostly above about 28%, no sharp cut-off; inactive means mostly below about 43%; further: 0% is about no effect
Pf growth 96h: Primary qHTS for delayed death inhibitors of the malarial parasite plastid, 96 hour incubation | P. falciparum luciferase reporter growth, 96 h | Potency, µM (doses to about 28.7 µM), for the others: at the highest dose activity change, negative = inhibition, actives largely listed as inhibitors | 320,000 tested, 6.9% active | AID 504834, 2011; further: potency means the concentration at half of the fitted maximal effect; on the % scale 0 is the no-effect control and ±100 the full control effect
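P. falciparum expressing integrated firefly luciferase grown in erythrocytes (2% hematocrit, 0.05% parasitemia final) with compounds for 96 hours at 37 C, 5% CO2. Growth inhibition read as loss of luminescence after adding luciferase detection reagent.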
* = called active by the depositor; ? = inconclusive; / = no result given; [ ] = dose if it differs, or a comment. Unless noted, the call rests on the fitted dose curve; in most records, active means well fitted curve in the direction sought with a large enough effect; inconclusive means small, poorly fitted or top-dose-only effect, or another doubt; inactive means no such curve, though single readings can be large; an effect the other way counts as inactive or inconclusive.

SMILES	NS1 inh	Cycloheximide cs	Pf growth 48h	FBPA Giardia inh	Shiga toxin inh	Pf growth 96h
CCCCc1ccc(Nc2ncccc2C#N)cc1	-66.4%	58.2*	51.8%	-0.7%	121.9*	163.9%
COc1ccc2nc(C)cc(NCCN3CCOCC3)c2c1	1.5%	-3.1	?	-5.1%	-18.4	?
CCc1ccc2nc(/N=C(\N)NC(=O)c3ccccc3)nc(C)c2c1	0.1%	1.0	9.28µM*	-4.3%	5.1	10.4µM*
CN[C@@H]1C[C@H](c2ccc(Cl)c(Cl)c2)c2ccccc21	/	/	/	-2.1%	/	/
c1ccc(-n2nnnc2SCc2cn3cccnc3n2)cc1	6.7%	2.5	-10.2%	-17.2%	-3.9	?
COc1ccc(N=c2sc3ccccc3n2C)cc1	4.2%	40.9*	231.5%	-7.7%	50.5	/
CC(=O)c1ccc(/C=C/c2nc3ccccc3n2C)o1	-4.2%	38.2*	159.0%	-18.7%	60.8*	199.8%
CCn1c(NCc2ccc3c(c2)OCO3)nc2ccccc21	-10.7%	22.0*	-25.3%	/	73.4	?
CC(=O)NCCC(=O)Nc1nc2ccc(Oc3ccccc3)cc2s1	-17.3%	61.5*	162.5%	4.3%	100.8*	285.2%
CSc1ccccc1-c1n[nH]c(=S)o1	/	-5.1	13.1µM*	?	-13.2	38.4%
Nc1ccc(-c2nnn(CC(=O)N3CCCCC3)n2)cc1	9.3%	0.7	37.6%	-8.7%	/	?
C/C(CCN1CCc2nc(-c3ccccc3)c(-c3ccccc3)cc2C1)=N\O[C@@H](C)c1cc(-c2c(C)cc(C)cc2C)no1	?	-3.7	?	-0.8%[12.9 µM]	-2.6	13.1µM*
CCOC(=O)[C@H]1[C@H]2COc3ccc(Cl)cc3[C@@H]2N2C(=O)CNC(=O)[C@@]12C	/	/	26.3%	/	/	?
Cc1ccc(CCC(=O)Nc2ccc(Cl)cc2)o1	-33.7%	17.6*	24.2%	4.4%	/	?
O=S(=O)(c1ccccc1)c1nc(-c2ccco2)oc1NCCCN1CCOCC1	7.1%	-2.5	-5.4%	-2.0%	13.9	42.8%
CCCCC(=O)Nc1nc2ccc3nc(C)sc3c2s1	-45.1%	9.1	?	-4.3%	16.1	10.4µM*
O=C(Cc1ccccc1)NCc1ccccn1	3.4%	6.5	59.2%	0.1%	12.9	-22.4%
CCCCN(CC)CCCNC(=O)c1cc2cc3ccc(C)cc3nc2o1	1.8%	-3.5	11.5%[0.00184 µM]	-2.7%	-5.7	-2.4%
COc1cccc(NC(=O)CN(C)CC(=O)Nc2ccc(C)c([N+](=O)[O-])c2)c1	-6.6%	-3.1	-2.2%	2.3%	-3.0	-0.5%
O=C(Nc1ccc2c(c1)OCCO2)C1CCCN1C(=O)Nc1ccc(F)cc1 (stereo not given)	3.8%	11.6*	38.0%	6.5%	32.0	45.5%
Cc1cc2c(c(=O)n1Cc1ccco1)C(c1cccnc1)C(C#N)=C(N)O2 (stereo not given)	?	1.0	0.0%	-12.9%	1.4	9.28µM*
CC1CCN(CC(C)OC(=O)c2ccc3c(c2)OCCO3)CC1 (stereo not given)	-0.8%	22.7*	/	2.6%	28.1	35.7%
CCCN(CC(=O)Nc1ccccc1C)C(=O)c1ccc(N2CCCCC2)c([N+](=O)[O-])c1	/	/	?	/	/	-3.9%
O=C(CSc1nnc(CNC(=O)c2ccccc2)o1)Nc1nccs1	8.4%	0.6	91.9%	/	-4.7	-0.8%
CCCc1nc2ccc(N)cc2c(=O)n1Cc1ccccc1Cl	-65.9%	7.1	37.6%	-1.2%	/	-14.2%
CCCCCOc1ccc(Cl)cc1CN1CCOCC1	-8.8%	24.0*	/	-17.2%	46.8	?
COc1cccc(N2C(=O)CC(N3CCc4ccccc43)C2=O)c1 (stereo not given)	7.7%	23.7*	16.2%	1.8%	35.0*	36.7%
